From PubChem BioAssay (Tox21)
Inconclusive results are not listed. Where a call stands in place of a potency, no number is given. Activity calls are given as the source filed them. The call rests on the fitted dose curve; in most records, active means well fitted inhibition curve with a large enough effect in the repeat runs; inconclusive means weak or mixed curves; inactive means flat fitted curve, though single readings scatter.

Experiment: qHTS assay to identify small molecule HDAC inhibitors (AID 1259364); further: top concentration of the series differs between compounds; nearly all actives have a fitted effect of over 45% in size
Settings: HCT-116 HDAC-Glo I/II luminescence, 2 h; series mostly up to 92.4 µM
Description: U.S. Tox21 Program National Center for Advancing Translational Sciences [NCATS] NIH Chemical Genomics Center [NCGC] U.S. Environmental Protection Agency [EPA] National Institutes of Environmental Health Sciences [NIEHS] National Toxicology Program [NTP] U.S. Food and Drug Administration [FDA] Tox21 Assay Overview: Histone deacetylases (HDACs) are a group of epigenetic enzymes that regulate gene expression by histone deacetylation. HDACs are capable of introducing epigenetic modifications and such aberrations contribute to the onset and progression of several human diseases, thus making HDACs a popular therapeutic target. For identifying endogenous class I/II HDAC inhibitors a homogenous, luminogenic HDAC I/II cell based assay was used to measure the relative activity of class I and II HDACs from cells. Wild type HCT-116 cells were used to screen Tox21 libraries for identifying class I/II HDAC inhibitors.
Tox21 Assay Protocol Summary: HCT-116 cells were dispensed at 1,500 per well in 5uL of culture medium into white solid bottom 1536-well plates (Greiner Bio-One, Monroe, NC) using a Multidrop Combi (Thermo Scientific, Waltham, MA) dispenser. The assay plates were incubated at 37 C and 5% CO2 for an overnight, and then 23nL of compounds dissolved in DMSO and positive control were transferred using a Pintool station (Wako, San Diego, CA). The assay plates were incubated at 37C and 5% CO2 for 2hr. After compound treatment, 4uL of HDAC-Glo reagent (Promega Corporation, Madison, WI) was added to each well of the assay plates using Flying Reagent Dispenser (FRD, Aurora Discovery, San Diego, CA) and incubated the assay plates at room temperature for 30min. The luminescence signal was quantified using a ViewLux plate reader (Perkin Elmer, Shelton, CT).

| Structure (SMILES) | Potency | activity change, negative = inhibition |
| --- | --- | --- |
| C[C@H]1O[C@@H](O[C@H]2[C@@H](O)C[C@H](O[C@H]3[C@@H](O)C[C@H](O[C@H]4CC[C@@]5(C)[C@H](CC[C@@H]6[C@@H]5C[C@@H](O)[C@]5(C)[C@@H](C7=CC(=O)OC7)CC[C@]65O)C4)O[C@@H]3C)O[C@@H]2C)C[C@H](O)[C@@H]1O | inactive | – |
| CN1CCN(C2Cc3ccccc3Sc3ccc(Cl)cc32)CC1 (stereo not given) | inactive | – |
| CCCCCCCCCCCCCCNCCO | inactive | – |
| CCN(CC)CCCN(c1ccccc1)C1Cc2ccccc2C1 | inactive | – |
| COc1cccc(CCc2ccccc2OCC(CN(C)C)OC(=O)CCC(=O)O)c1 (stereo not given) | inactive | – |
| COCC(=O)O[C@]1(CCN(C)CCCc2nc3ccccc3[nH]2)CCc2cc(F)ccc2[C@@H]1C(C)C | inactive | – |
| CC(C)(c1cc(Br)c(O)c(Br)c1)c1cc(Br)c(O)c(Br)c1 | inactive | – |
| CC(C)(C)C1=CC(=O)C=C(C(C)(C)C)C1=O | inactive | – |
| C=C/C=C/C=C/CCCCC | – | -2.93% [at 19 µM] (inactive) |
| C=CC(C)C#N (stereo not given) | inactive | – |
| CCN(CC)CCOC(=O)C1(C2CCCCC2)CCCCC1 | inactive | – |
| Cc1cn[nH]c1 | inactive | – |
| C[Si](C)O[Si](C)C | inactive | – |
| CCOB(OCC)OCC | inactive | – |
| CC1(C)COCN1 | inactive | – |
| COc1cc(C(C)C)c2c(c1)S(=O)(=O)N(COc1cc(=O)n3cccc(OCCN4CCCCC4)c3n1)C2=O | – | -2.47% [at 19 µM] (inactive) |
| CC(C)C(=O)OCc1ccccc1 | inactive | – |
| COc1ccccc1C=O | inactive | – |
| O=C(O)CC(=O)O | inactive | – |
| OCCCc1cccnc1 | inactive | – |

| Structure (SMILES) | Potency | activity change, negative = inhibition |
| --- | --- | --- |
| OCCCS | inactive | – |
| O=C1NCN(c2ccccc2)C12CCN(CCCC(c1ccc(F)cc1)c1ccc(F)cc1)CC2 | inactive | – |
| Clc1ccc(C(Cn2ccnc2)OCc2ccsc2Cl)c(Cl)c1 (stereo not given) | inactive | – |
| C1CC(COCC2CO2)CCC1COCC1CO1 (stereo not given) | inactive | – |
| ClC/C=C\CCl | inactive | – |
| CC(C)c1ccc(O)c(C(C)C)c1 | inactive | – |
| Cc1cccc(N(C)C)c1 | inactive | – |
| CC(=O)OC(OC(C)=O)c1ccc([N+](=O)[O-])o1 | inactive | – |
| CCc1ccc(O)c(C(C)(C)C)c1 | inactive | – |
| CC1=CP(=O)(c2ccccc2)CC1 (stereo not given) | inactive | – |
| Oc1c(Br)cc(Br)c2cccnc12 | inactive | – |
| CCCC(O)C(O)CO (stereo not given) | inactive | – |
| CC(C)c1cccc(C(C)C)c1N1C(=O)c2ccc(O)cc2C1=O | inactive | – |
| CCc1c(C(=O)O)c(=O)cnn1-c1ccc(Cl)cc1 | inactive | – |
| Clc1cc(Cl)c(-c2c(Cl)c(Cl)cc(Cl)c2Cl)cc1Cl | inactive | – |
| CCN(CC)c1ccc(N)cc1 | inactive | – |
| Cc1ccc(O)cn1 | inactive | – |
| Cc1oc(-c2ccccc2)nc1CCOc1ccc(C[C@H](Nc2ccccc2C(=O)c2ccccc2)C(=O)O)cc1 | inactive | – |
| COc1cc(C(=O)NS(=O)(=O)c2ccccc2C)ccc1Cc1cn(C)c2ccc(NC(=O)OC3CCCC3)cc12 | inactive | – |
| O=S(=O)(O)c1cc(S(=O)(=O)O)c2ccc3c(S(=O)(=O)O)cc(S(=O)(=O)O)c4ccc1c2c43 | – | 4.2% [at 19 µM] (inactive) |
